# Results filed as inconclusive are left out. Where a call stands in place of a potency, no number is given. The source made the active and inactive calls. Unless noted, calls come from the whole dose curve; as a rule, active = well fitted curve in the direction sought with a large enough effect; inconclusive = small, poorly fitted or top-dose-only effect, or another doubt; inactive = no such curve, though single readings can be large; an effect the other way counts as inactive or inconclusive.
# Tests used:
# [1] = biological target: Glucocorticoid receptor (Homo sapiens) (UniProt P04150); assay: GR-GFP Redistribution (AID 450;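 active = compounds whose dose series gives a full or clear partial fitted curve of increased nuclear translocation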; note: potency is the fitted concentration of half-maximal effect); settings: U2OS GR-GFP nuclear translocation, laser cytometry, 2 h
# [2] = biological target: Glucocorticoid receptor (Homo sapiens) (UniProt P04150); assay: GR-EFC Redistribution (AID 451; calls by dose curve; note: potency is the fitted concentration of half-maximal effect); settings: CHO-K1 GR-EFC translocation, beta-gal luminescence, 2 h
# In short: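 Translocation of GR-ED fusion to nuclear EA restores b-gal, read by luminescence after 1 h room-temperature detection. Engineered CHO-K1 biosensor cells, 1,000/well, exposed 2 h at 37 C to titrations up to 46 uM final.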
# [3] = biological target: Mitogen-activated protein kinase 10 (Mus musculus) (UniProt Q61831); assay: JNK3 AlphaScreen Assay (AID 530; active = well fitted curve in either direction with a large enough effect, not every such curve was filed as active;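 note: kinase came from lysate of stimulated human HepG2 cells; signal reports phosphorylation of biotinylated GST-cJun 1-79 at Ser73 with 10 µM ATP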); settings: JNK3 lysate, c-Jun phosphorylation; series mostly up to 57.1 µM
# In short: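 Kinase buffer: 20 mM Tris-HCl pH 7.6, 10 mM MgCl2, 1 mM DTT, 0.1 mM Na3VO4, 0.01% Tween-20; ATP 10 uM. Substrate biotin-GST-cJun(1-79), enzyme from activated HepG2 lysates. Detection by Ser73 phospho-antibody AlphaScreen.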
# [4] = biological target: 3',5'-cyclic-AMP phosphodiesterase 4B (Homo sapiens) (UniProt Q07343); assay: qHTS Assay for Inhibitors of PDE-IV (AID 607; active = well fitted activation curve with a large enough effect in the main read-out, with a control signal flat, not every such curve was filed as active); settings: HEK293 ACTOne CNG channel cells, membrane potential fluorescence; series mostly up to 22.9 µM
# In short: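 HEK293 ACTOne cells with CNG channel (1000/well), endogenous PDE4; membrane potential dye, compounds up to 22.9 uM final. Fluorescence Ex 535/Em 590; RO 20-1724 (100 uM final) as reference.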
# [5] = biological target: Cytochrome P450 2C9 (Homo sapiens) (UniProt P11712); assay: qHTS Assay for Inhibitors and Substrates of Cytochrome P450 2C9 (AID 883); settings: recombinant CYP2C9, luciferin-H luminescence, 60 min; series mostly up to 57.1 µM; note: nearly all actives have a fitted effect of over 60% in size
# In short: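 Turnover of Luciferin-H (100uM, KM) by 10nM human CYP2C9 was measured over 60 min at 37C with NADPH regeneration; inhibitors and some substrates reduce luminescence. Data normalized to sulphaphenazole 57uM.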
# [6] = biological target: Cytochrome P450 3A4 (Homo sapiens) (UniProt P08684); assay: qHTS Assay for Inhibitors and Substrates of Cytochrome P450 3A4 (AID 884); settings: recombinant CYP3A4, Luciferin-PPXE luminescence; series mostly up to 57.1 µM; note: nearly all actives have a fitted effect of over 50% in size
# In short: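 Luminescent readout of luciferin produced by CYP3A4 (20 nM) dealkylation of Luciferin-PPXE, 25 uM (its KM). NADPH-driven reaction ran 60 min at RT after 10 min compound preincubation; data scaled to 57 uM ketoconazole as 100% inhibition.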
# [7] = biological target: Cytochrome P450 2D6 (Homo sapiens) (UniProt P10635); assay: qHTS Assay for Inhibitors and Substrates of Cytochrome P450 2D6 (AID 891); settings: recombinant CYP2D6, luciferin-ME EGE luminescence; series mostly up to 57.1 µM;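 note: luciferin methyl ether substrate demethylated by CYP2D6 with NADPH regeneration; nearly all actives have a fitted effect of over 60% in size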
# In short: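 Luminescent read-out of luciferin formed by 5 nM human CYP2D6 demethylating 30 uM Luciferin-ME EGE (Km level) over 60 min at room temperature after NADPH regeneration addition. Data normalized to full inhibition by 1.43 uM quinidine.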
# [8] = biological target: Cytochrome P450 2C19 (Homo sapiens) (UniProt P33261); assay: qHTS Assay for Inhibitors and Substrates of Cytochrome P450 2C19 (AID 899); settings: recombinant CYP2C19, luciferin-H EGE luminescence; series mostly up to 57.1 µM; note: nearly all actives have a fitted effect of over 60% in size
# In short: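 Reactions contain 5nM enzyme, 10uM Luciferin-H EGE (KM) and 50mM KPO4; compound preincubates 10 min at 37C, NADPH regeneration starts turnover for 60 min. Luminescence after detection reagent gives activity.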
# [9] = qHTS Assay for Lipid Storage Modulators (AID 1519; calls by dose curve); settings: Drosophila S3 cells, BODIPY lipid droplet/cell ratio, laser cytometry, cells loaded with oleic acid; for activity change, negative = inhibition: at 57.5 µM (top of the series)
# In short: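 Cells seeded at 5,000 per well were treated with compounds over a concentration series and loaded with oleic acid (400 uM, as added). Lipid droplet fluorescence (488 nm excitation, 500-530 nm channel) was read by laser-scanning cytometry and normalized to 20 uM Triacsin C.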
# [10] = biological target: DNA dC->dU-editing enzyme APOBEC-3G (Homo sapiens) (UniProt Q9HC16); assay: qHTS for inhibitors of Vif-A3G interactions: Validation (AID 588379); settings: Vif-A3G protein interaction assay; series mostly up to 46.1 µM
# In short: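 Yellow fluorescence (Ex 488, Em 500-530) of Vif-coexpressing HeLa A3G-eYFP cells, scanned by Acumen cytometer, reports blocked A3G degradation. Cells plated at 700/well overnight at 37 deg C before compound addition, then a further overnight compound incubation at 37 deg C.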
# [11] = tested on: Zika virus NS2B-NS3 protease; assay: Primary screen GU AMC qHTS for Zika virus inhibitors (AID 1347154); settings: Zika NS2B-NS3 unlinked protease, AMC fluorogenic substrate; series mostly up to 54.1 µM; note: nearly all actives have a fitted effect of over 70% in size
# In short: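 Fluorogenic AMC-substrate cleavage by noncovalent NS2B-NS3 protease complex (25 nM, pH 8.0 Tris buffer with Tween 20) followed for 15 minutes at room temperature (~20% conversion). Percent inhibition from ex340/em450 signal change, fitted by 4-parameter Hill equation.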
# [12] = Primary qHTS for small molecule stabilizers of the endoplasmic reticulum resident proteome: Secreted ER Calcium Modulated Protein (SERCaMP) assay (AID 1508630); settings: SH-SY5Y GLuc-SERCaMP (Gaussia luciferase released on ER calcium loss) secretion, thapsigargin, luminescence; series mostly up to 38.4 µM
# In short: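 The SH-SY5Y reporter protocol was run at 3 concentrations up to 38.3 uM (primary) or 11 concentrations (follow-up): 16 h compound, 100 nM thapsigargin for 4 h, then extracellular luciferase luminescence.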
# [13] = biological target: Ubiquitin carboxyl-terminal hydrolase 1 (Homo sapiens) (UniProt O94782); assay: Inhibitors of USP1/UAF1: Pilot qHTS (AID 504865); settings: purified USP1/UAF1, Ub-rhodamine cleavage fluorescence; series mostly up to 114 µM;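 note: rhodamine fluorescence freed from ubiquitin-rhodamine substrate followed over time; top concentration of the series differs between compounds; nearly all actives have a fitted effect of over 35% in size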
# In short: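 In 50mM HEPES pH 7.8 containing 0.5mM EDTA, 1mM TCEP, 0.1 mg/ml BSA and 0.01% Tween-20, 1nM USP1/UAF1 is exposed to compound for 15 min, then Ub-Rho (150nM final) is added and fluorescence is read over time.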
# [14] = measured here: cell count channel max response
# [15] = measured here: lipid channel max response
# Sequence of Glucocorticoid receptor (Homo sapiens) (P04150 whole entry, looked up, the tested form may be a part): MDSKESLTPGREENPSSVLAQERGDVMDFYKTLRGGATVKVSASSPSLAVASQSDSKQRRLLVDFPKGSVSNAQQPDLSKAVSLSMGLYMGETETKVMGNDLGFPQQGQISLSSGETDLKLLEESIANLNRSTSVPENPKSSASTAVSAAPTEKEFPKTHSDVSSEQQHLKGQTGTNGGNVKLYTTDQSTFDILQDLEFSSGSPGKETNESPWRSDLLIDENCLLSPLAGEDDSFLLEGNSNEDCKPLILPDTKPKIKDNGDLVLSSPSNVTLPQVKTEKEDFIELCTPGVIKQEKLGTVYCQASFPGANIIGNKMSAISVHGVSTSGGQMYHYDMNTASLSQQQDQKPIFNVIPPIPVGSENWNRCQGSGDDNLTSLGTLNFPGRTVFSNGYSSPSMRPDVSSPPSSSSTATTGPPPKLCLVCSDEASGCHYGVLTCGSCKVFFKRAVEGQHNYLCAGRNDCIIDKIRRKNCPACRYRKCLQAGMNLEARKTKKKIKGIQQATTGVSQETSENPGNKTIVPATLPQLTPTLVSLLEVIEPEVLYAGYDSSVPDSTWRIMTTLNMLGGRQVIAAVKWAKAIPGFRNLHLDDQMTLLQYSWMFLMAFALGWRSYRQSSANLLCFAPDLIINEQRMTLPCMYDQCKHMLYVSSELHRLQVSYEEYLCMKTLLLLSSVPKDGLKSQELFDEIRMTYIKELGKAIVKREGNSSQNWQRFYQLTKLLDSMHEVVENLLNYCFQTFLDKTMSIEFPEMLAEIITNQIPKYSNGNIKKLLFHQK
# Sequence of Ubiquitin carboxyl-terminal hydrolase 1 (Homo sapiens) (O94782 whole entry, looked up): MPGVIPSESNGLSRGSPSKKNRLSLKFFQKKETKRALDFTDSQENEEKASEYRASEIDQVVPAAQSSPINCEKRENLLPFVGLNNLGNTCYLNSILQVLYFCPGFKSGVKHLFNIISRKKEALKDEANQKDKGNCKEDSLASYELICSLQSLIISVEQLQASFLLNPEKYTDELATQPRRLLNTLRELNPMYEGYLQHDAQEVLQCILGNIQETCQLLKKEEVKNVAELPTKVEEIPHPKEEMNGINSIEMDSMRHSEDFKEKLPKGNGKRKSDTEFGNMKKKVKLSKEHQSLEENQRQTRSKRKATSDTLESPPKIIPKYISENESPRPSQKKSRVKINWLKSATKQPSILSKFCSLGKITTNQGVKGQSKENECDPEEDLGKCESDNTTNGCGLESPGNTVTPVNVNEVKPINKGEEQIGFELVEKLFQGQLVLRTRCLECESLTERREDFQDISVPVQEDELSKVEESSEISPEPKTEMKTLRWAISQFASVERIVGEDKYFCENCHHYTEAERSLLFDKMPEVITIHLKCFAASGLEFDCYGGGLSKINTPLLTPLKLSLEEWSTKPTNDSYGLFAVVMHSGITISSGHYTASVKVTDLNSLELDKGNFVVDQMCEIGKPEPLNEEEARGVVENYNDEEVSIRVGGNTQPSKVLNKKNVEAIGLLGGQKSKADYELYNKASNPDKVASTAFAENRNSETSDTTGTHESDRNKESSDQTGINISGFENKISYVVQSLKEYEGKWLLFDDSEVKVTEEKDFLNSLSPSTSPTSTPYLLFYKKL
# Sequence of 3',5'-cyclic-AMP phosphodiesterase 4B (Homo sapiens) (Q07343 whole entry, looked up): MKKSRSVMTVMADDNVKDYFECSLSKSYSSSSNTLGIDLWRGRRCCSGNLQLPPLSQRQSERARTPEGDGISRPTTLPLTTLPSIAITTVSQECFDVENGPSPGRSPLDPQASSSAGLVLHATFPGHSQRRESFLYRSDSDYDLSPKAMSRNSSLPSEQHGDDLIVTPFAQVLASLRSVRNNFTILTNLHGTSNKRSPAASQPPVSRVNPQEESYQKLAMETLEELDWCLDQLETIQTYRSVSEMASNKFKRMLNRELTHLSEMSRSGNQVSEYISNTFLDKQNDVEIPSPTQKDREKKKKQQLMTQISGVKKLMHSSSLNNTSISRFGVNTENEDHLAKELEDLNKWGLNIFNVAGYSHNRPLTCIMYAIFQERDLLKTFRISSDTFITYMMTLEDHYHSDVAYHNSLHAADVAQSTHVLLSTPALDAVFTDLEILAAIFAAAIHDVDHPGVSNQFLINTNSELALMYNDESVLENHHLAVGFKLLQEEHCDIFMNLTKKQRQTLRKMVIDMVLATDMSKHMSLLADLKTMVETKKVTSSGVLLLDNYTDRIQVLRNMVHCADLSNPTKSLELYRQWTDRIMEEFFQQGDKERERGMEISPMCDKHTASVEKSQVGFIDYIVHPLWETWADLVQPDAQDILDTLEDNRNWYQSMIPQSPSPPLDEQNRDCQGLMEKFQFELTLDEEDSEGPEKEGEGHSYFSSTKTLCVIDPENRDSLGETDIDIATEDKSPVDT
# Sequence of DNA dC->dU-editing enzyme APOBEC-3G (Homo sapiens) (Q9HC16 whole entry, looked up): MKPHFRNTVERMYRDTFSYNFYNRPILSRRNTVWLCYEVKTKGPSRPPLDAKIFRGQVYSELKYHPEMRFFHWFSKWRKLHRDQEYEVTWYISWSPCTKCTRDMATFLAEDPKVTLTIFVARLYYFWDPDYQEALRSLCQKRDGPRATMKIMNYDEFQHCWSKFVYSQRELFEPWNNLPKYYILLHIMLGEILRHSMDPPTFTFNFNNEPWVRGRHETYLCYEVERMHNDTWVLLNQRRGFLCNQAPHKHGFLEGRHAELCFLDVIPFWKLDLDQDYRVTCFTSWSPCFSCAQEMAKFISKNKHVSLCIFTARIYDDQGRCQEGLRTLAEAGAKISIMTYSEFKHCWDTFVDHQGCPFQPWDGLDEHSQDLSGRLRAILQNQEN
# Sequence of Cytochrome P450 3A4 (Homo sapiens) (P08684 whole entry, looked up): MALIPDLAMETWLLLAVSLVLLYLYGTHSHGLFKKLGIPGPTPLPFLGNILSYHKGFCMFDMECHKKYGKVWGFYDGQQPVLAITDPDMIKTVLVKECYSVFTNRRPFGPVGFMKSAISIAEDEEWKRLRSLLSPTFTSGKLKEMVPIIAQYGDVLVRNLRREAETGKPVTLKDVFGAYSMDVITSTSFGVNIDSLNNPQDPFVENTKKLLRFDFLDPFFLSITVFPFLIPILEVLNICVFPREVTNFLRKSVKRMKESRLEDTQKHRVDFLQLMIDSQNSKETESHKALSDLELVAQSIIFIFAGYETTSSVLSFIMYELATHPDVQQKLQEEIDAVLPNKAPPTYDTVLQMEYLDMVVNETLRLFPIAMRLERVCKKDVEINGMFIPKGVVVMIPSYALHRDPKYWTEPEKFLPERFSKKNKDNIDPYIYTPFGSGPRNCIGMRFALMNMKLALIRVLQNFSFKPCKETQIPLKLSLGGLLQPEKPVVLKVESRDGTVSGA
# Sequence of Cytochrome P450 2C9 (Homo sapiens) (P11712 whole entry, looked up): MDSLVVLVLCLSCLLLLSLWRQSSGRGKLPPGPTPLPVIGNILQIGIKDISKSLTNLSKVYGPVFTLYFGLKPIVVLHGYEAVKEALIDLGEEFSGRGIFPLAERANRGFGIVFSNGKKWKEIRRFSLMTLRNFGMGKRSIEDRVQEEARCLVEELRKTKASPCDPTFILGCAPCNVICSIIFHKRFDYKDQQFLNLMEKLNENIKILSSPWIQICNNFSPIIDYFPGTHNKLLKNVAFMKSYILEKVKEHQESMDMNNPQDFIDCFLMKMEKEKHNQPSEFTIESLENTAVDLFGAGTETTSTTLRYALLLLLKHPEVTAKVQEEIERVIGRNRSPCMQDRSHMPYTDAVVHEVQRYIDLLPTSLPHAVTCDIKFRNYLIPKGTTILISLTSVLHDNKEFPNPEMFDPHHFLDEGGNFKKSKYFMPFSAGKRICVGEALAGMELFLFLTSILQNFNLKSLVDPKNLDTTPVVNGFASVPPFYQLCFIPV
# Sequence of Cytochrome P450 2C19 (Homo sapiens) (P33261 whole entry, looked up): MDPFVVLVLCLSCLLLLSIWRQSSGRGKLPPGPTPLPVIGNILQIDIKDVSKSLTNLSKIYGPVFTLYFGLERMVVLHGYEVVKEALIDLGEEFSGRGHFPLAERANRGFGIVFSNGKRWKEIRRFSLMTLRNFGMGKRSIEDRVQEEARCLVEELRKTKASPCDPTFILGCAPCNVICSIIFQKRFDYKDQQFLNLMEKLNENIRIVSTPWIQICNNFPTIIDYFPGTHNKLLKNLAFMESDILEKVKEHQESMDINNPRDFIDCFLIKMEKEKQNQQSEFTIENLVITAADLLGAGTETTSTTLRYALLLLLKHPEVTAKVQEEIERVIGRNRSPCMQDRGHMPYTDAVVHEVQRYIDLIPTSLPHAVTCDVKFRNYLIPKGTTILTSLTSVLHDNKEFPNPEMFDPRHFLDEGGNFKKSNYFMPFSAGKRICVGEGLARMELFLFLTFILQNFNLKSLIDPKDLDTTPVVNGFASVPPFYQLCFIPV
# Sequence of Cytochrome P450 2D6 (Homo sapiens) (P10635 whole entry, looked up): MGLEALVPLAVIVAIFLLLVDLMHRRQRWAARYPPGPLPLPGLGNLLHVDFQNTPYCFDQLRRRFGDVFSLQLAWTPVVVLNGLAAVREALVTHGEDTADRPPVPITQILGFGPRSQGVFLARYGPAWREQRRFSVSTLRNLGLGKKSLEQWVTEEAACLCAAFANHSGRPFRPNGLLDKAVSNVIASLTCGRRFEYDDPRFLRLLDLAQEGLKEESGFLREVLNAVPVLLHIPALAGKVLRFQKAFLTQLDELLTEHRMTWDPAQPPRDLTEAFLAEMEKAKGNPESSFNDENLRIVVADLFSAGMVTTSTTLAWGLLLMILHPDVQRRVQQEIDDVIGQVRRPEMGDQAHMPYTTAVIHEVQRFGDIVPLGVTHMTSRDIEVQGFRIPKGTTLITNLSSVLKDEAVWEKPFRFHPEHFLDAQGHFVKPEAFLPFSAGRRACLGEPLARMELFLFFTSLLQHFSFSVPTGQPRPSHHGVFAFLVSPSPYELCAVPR
Structure (SMILES),Potency [1],Potency [2],Potency [3],Potency [4],Potency [5],Potency [6],Potency [7],Potency [8],"activity change, negative = inhibition [9]","max response [9, 14]","max response [9, 15]",Potency [10],Potency [11],Potency [12],Potency [13]
CSc1nc(N)c2ncn([C@H]3O[C@H](COP(=O)(O)OP(=O)(O)OP(=O)(O)O)[C@@H](O)[C@@H]3O)c2n1,> 46 µM (inactive),> 46 µM (inactive),inactive,inactive,inactive,inactive,inactive,inactive,4.02% (inactive),-2.91%,1.82%,inactive,inactive,inactive,–
COC(=O)[C@H]1[C@@H]2C[C@H]3c4[nH]c5ccccc5c4CCN3C[C@@H]2CC[C@@H]1O,–,–,inactive,inactive,–,–,–,–,4.47% (inactive),-3.24%,4.05%,inactive,inactive,inactive,inactive
N[C@@](C(=O)O)(c1ccc(P(=O)(O)O)cc1)C1CC1,> 46 µM (inactive),> 46 µM (inactive),inactive,–,–,–,–,–,-7.82% (inactive),3.93%,-1.11%,inactive,inactive,inactive,–
Cc1nccn1CC1CCC2C(C1=O)c1ccccc1N2C (centres undefined),–,–,–,–,–,–,–,–,–,–,–,–,inactive,inactive,–
Cc1cc(C(=O)O)ccc1[C@H](N)C(=O)O,> 46 µM (inactive),–,inactive,–,–,–,–,–,1.88% (inactive),7.87%,9.03%,inactive,inactive,inactive,inactive
CCCCCC(=O)O[C@H](CC(=O)O)C[N+](C)(C)C,> 46 µM (inactive),> 46 µM (inactive),inactive,–,–,–,–,–,1.82% (inactive),0.652%,2.66%,inactive,inactive,inactive,inactive
CN(CCc1ccc(Cl)c(Cl)c1)CCN1CCCC1,> 46 µM (inactive),> 46 µM (inactive),inactive,–,–,–,–,–,-5.91% (inactive),22.4%,15.8%,inactive,inactive,inactive,–
CCNC(=O)[C@H]1O[C@H](n2cnc3c(N)nc(NCCc4ccc(CCC(=O)O)cc4)nc32)[C@@H](O)[C@@H]1O,> 46 µM (inactive),> 46 µM (inactive),–,inactive,–,–,–,–,-4.61% (inactive),-14.7%,-19.8%,inactive,inactive,inactive,inactive
CC(=O)N1CCN(C)CC1,> 46 µM (inactive),> 46 µM (inactive),inactive,inactive,–,–,–,–,-3.74% (inactive),-2.52%,-5.67%,inactive,inactive,inactive,–
NC1(C(=O)O)CC(C(=O)O)C1 (centres undefined),> 46 µM (inactive),> 46 µM (inactive),inactive,inactive,–,inactive,–,–,5.41% (inactive),2.35%,10.2%,inactive,inactive,inactive,inactive
